VACV Venus inh = vaccinia inhibition (Venus reporter). Vaccinia virus Venus reporter expression, fluorescence. 0.46% of 330,000 active. Potency, µM (doses to about 36.5 µM), inactives show top-dose activity change, negative = inhibition, actives largely listed as inhibitors; calls by dose curve; tested in A549 cells; note: potency is the fitted concentration of half-maximal effect; nearly all actives have a fitted effect of over 30% in size
HCMV antiviral = blocks human cytomegalovirus replication; HFF cells, HCMV-luciferase reporter, 72 h; stronger effect = lower value; activity change, negative = inhibition, % at 57.5 µM; 4.5% of 410,000 active; in the data active = activity change below about -60%; inconclusive = no clear call, values can overlap the other calls; inactive = above about -39%
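Compounds were evaluated in HFFs infected with an HCMV luciferase reporter virus (MOI 1 PFU/cell). Luciferase in lysates collected 72 h post infection served as the replication measure.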
FMDV antiviral = antivirals against foot and mouth disease virus | Potency, µM (titrated, usually from 57.9 µM), without a hit: at the top dose activity change, negative = inhibition, actives largely listed as inhibitors | FMDV antiviral cell-based qHTS | 1.2% of 410,000 active; calls by dose curve; tested in HEK293T cells; note: read-out not given here; potency is the fitted concentration of half-maximal effect; nearly all actives have a fitted effect of over 45% in size
VACV mCherry inh = inhibitors of vaccinia virus infection (mCherry reporter signal); Vaccinia virus mCherry reporter infection, fluorescence; Potency, µM (highest dose often 36.5 µM), for the others: at the highest dose activity change, negative = inhibition, usual class: inhibitors; 0.63% of 310,000 active; AID 720579; calls by dose curve; tested in A549 cells; note: potency is the fitted concentration of half-maximal effect; nearly all actives have a fitted effect of over 35% in size
HCV inhibitor = HCV inhibition; Huh7.5.1 HCVcc-Cre infection, luciferase reporter, 44 h; Potency, µM (titrated, usually from 41.8 µM), inactives show top-dose activity change, negative = inhibition, actives largely listed as inhibitors; 3.4% of 340,000 active; AID 651820; active = well fitted inhibition curve with a large enough effect; inconclusive = small, poorly fitted or top-dose-only effect, or another doubt; inactive = no such curve, though single readings can be large or run the other way; note: potency is the fitted concentration of half-maximal effect
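HCVcc-Cre virus at an moi near 0.5 was added right after compound to cells cultured 4 h from seeding (1,000 cells/well). Luciferase activity was determined 44 h later, 15 min after substrate addition at RT.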
* = called active by the depositor; [ ] = dose if it differs, or a comment. Only some compounds are listed: those with a hit (about 7.3% of all), similar ones and a draw of the others. % is set by controls: 0 for no effect and ±100 for the full control effect.

COc1cccc(C(=O)/C=C/c2ccc(N3CCCCC3)c([N+](=O)[O-])c2)c1 was read as VACV Venus inh inconclusive, HCMV antiviral -4, FMDV antiviral inconclusive, VACV mCherry inh inconclusive and HCV inhibitor inconclusive.
`Cn1c(N)c(C(=O)Nc2ccc(-c3ccccc3)cc2)sc1=S` gave HCMV antiviral -76*, FMDV antiviral inconclusive and HCV inhibitor inconclusive.
Screening COc1ccc(CCN2C(=O)CSC2=S)cc1OC returned VACV Venus inh 46%, HCMV antiviral -101*, FMDV antiviral 7%, VACV mCherry inh -13% and HCV inhibitor -1%.
`c1ccc(-c2ccc(-c3nc(-c4ccccn4)no3)cc2)cc1` gave VACV Venus inh -10%, HCMV antiviral -95*, FMDV antiviral 2.8µM*, VACV mCherry inh -25% and HCV inhibitor inconclusive.
Screening COc1ccc2cc1Oc1ccc(cc1)C[C@H]1c3c(cc4c(c3Oc3cc5c(cc3OC)CCN(C)[C@@H]5C2)OCO4)CCN1C returned VACV Venus inh -25%, HCMV antiviral -38, FMDV antiviral inconclusive, VACV mCherry inh -16% and HCV inhibitor 14µM*.
Screening CCN1C(=O)/C(=C\C=C2/C=CC=CN2CC)SC1=S returned VACV Venus inh 144%, HCMV antiviral 47, FMDV antiviral -44%, VACV mCherry inh 63% and HCV inhibitor 12%.
COc1ccc(-c2c(C)nn3c(C)cc(C)nc23)cc1 was read as VACV Venus inh -14%, HCMV antiviral -30, FMDV antiviral -27%, VACV mCherry inh -16% and HCV inhibitor 11µM*.
`COc1ccc(Cl)cc1NC(=O)Cn1c(=O)n(CCC(=O)NCc2ccc3c(c2)OCO3)c(=O)c2ccccc21` gave VACV Venus inh -22%, HCMV antiviral -64*, FMDV antiviral 18% and VACV mCherry inh -27%.
N#CC1=C(N)N(c2ccccc2)C(c2cccc([N+](=O)[O-])c2)C1(C#N)C#N (configuration not stated) was read as VACV Venus inh 0%, HCMV antiviral inconclusive, FMDV antiviral inconclusive, VACV mCherry inh -12% and HCV inhibitor 17%.
CSc1ccc(C(=O)C2CCCN(C(=O)CCn3cncn3)C2)cc1 (configuration not stated) was read as VACV Venus inh -6%, HCMV antiviral -14, FMDV antiviral 8% and VACV mCherry inh inactive.
For O=C(Nc1nc2ccc(S(=O)(=O)N3CCCC3)cc2s1)C1CCCCC1 the results were VACV Venus inh inconclusive, HCMV antiviral -62*, FMDV antiviral -9%, VACV mCherry inh inconclusive and HCV inhibitor inconclusive.
COc1cc(OC)c2cc(C(=O)N/N=C/c3cccc(OC)c3O)[nH]c2c1 was read as VACV Venus inh -26%, HCMV antiviral -104*, FMDV antiviral -25%, VACV mCherry inh 11µM* and HCV inhibitor 8.9µM*.
CC(C)Cn1c(N)c(C(=O)CSc2nc3ncc(Cl)cc3[nH]2)c(=O)n(C)c1=O was read as VACV Venus inh -8%, HCMV antiviral -14, FMDV antiviral 16µM*, VACV mCherry inh inactive and HCV inhibitor inconclusive.
For COCc1cc(=O)n2[nH]cc(-c3ccccc3)c2n1 the results were VACV Venus inh -21%, HCMV antiviral 45, FMDV antiviral 15%, VACV mCherry inh -19% and HCV inhibitor 5%.
`COc1ccc(C(=O)Nc2ccc(OCc3ccccc3)cc2)cc1[N+](=O)[O-]` gave HCMV antiviral 10, FMDV antiviral 0% and HCV inhibitor inconclusive.
O=C(Nc1ccccc1)c1ccc(Br)c(S(=O)(=O)N2CCCCC2)c1 was read as VACV Venus inh -23%, HCMV antiviral 0, FMDV antiviral 14µM* and VACV mCherry inh -17%.
For O=C(OCc1ccccc1Cl)c1ccc(-c2nnn(Cc3ccc(F)cc3)n2)cc1 the results were VACV Venus inh -28%, HCMV antiviral 0, FMDV antiviral -4% and VACV mCherry inh -29%.
`Cc1cccc(C(=O)N2CCc3cc(CNC(=O)CCc4ccccc4)ccc32)c1` gave VACV Venus inh -12%, HCMV antiviral -22, FMDV antiviral inconclusive and VACV mCherry inh inactive.
`Cc1[nH]c2ccccc2c(=O)c1C(=O)/C=C/c1ccccc1` gave VACV Venus inh inconclusive, HCMV antiviral -97*, FMDV antiviral 13µM*, VACV mCherry inh 3.2µM* and HCV inhibitor 11µM*.
COC(=O)c1ccc(CNC(=O)C23CC4CC(CC(C4)C2)C3)cc1 was read as VACV Venus inh 1%, HCMV antiviral -11, FMDV antiviral -22%, VACV mCherry inh inactive and HCV inhibitor -15%.
For Cc1nonc1C(=O)N/N=C/c1ccncc1 the results were VACV Venus inh -7%, HCMV antiviral 14, FMDV antiviral 0%, VACV mCherry inh inactive and HCV inhibitor 5%.
For N#CC1=C(N)n2c(s/c(=C\c3cccs3)c2=O)=C(C#N)C1c1cccs1 (configuration not stated) the results were VACV Venus inh 7%, HCMV antiviral 27, FMDV antiviral 0%, VACV mCherry inh inactive and HCV inhibitor 0.5µM*.
O=C(O)c1ccc(COc2ccccc2/C=C2\NC(=O)N(Cc3ccccc3F)C2=O)cc1 was read as VACV Venus inh -9%, HCMV antiviral -14, FMDV antiviral -14%, VACV mCherry inh inactive and HCV inhibitor -12%.
For CCOc1ccc(NC(=O)CSc2nc3c(oc4ccccc43)c(=O)n2-c2ccccc2C)cc1 the results were VACV Venus inh -14%, HCMV antiviral -82*, FMDV antiviral -6% and VACV mCherry inh -21%.
CC1CCCC(C)N1CCCNC(=O)c1ccc2c(c1)NC(=O)c1ccccc1S2 (configuration not stated) was read as VACV Venus inh -27%, HCMV antiviral -29, FMDV antiviral -8%, VACV mCherry inh -15% and HCV inhibitor inconclusive.
COc1ccc(-c2c(-c3ccc4c(c3)OCO4)c3ccccc3n2C)cc1 was read as VACV Venus inh -2%, HCMV antiviral -39, FMDV antiviral -23%, VACV mCherry inh -19% and HCV inhibitor inconclusive.
Cc1ccc([N+](=O)[O-])cc1N/C=C/C(=O)c1ccco1 was read as VACV Venus inh -20%, HCMV antiviral -11, VACV mCherry inh -28% and HCV inhibitor 6.3µM*.
Screening N=c1c2c(-c3ccccc3)c(-c3ccccc3)n(Cc3ccco3)c2ncn1Cc1ccco1 returned VACV Venus inh 11µM*, HCMV antiviral -13, FMDV antiviral 25µM* and HCV inhibitor 16µM*.
For CCC1CCC2(CC1)NNC(=S)NN2 the results were VACV Venus inh -17%, HCMV antiviral -62*, FMDV antiviral -29%, VACV mCherry inh -10% and HCV inhibitor 0%.
Screening CCCC1=Nc2cc(C(=O)NC3CCC(C)CC3)ccc2Sc2ccccc21 (configuration not stated) returned VACV Venus inh -21%[7.34 µM], HCMV antiviral -77*, FMDV antiviral 5% and VACV mCherry inh -26%[7.34 µM].

Bioassay records: PubChem BioAssay, National Center for Advancing Translational Sciences (NCATS)
